Experimental findings from PubChem BioAssay are described below.

Molecules are shown by their SMILES. Calls of active or inactive are those of the source.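 How the source made its calls: active means compounds whose cell count with miR-34 switched on is under 0.7 times the count with it off; inactive means the rest.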

One experiment can be described thus: sensitizers of A549 cells to miR-34 induction, primary screen, imaging, A549 dox-inducible miR-34, nuclei and caspase counts (AID 1347080). Further: test concentration not given here. The settings on record: A549 miR-34 inducible, Hoechst nuclei count, 48 h; stronger effect = lower value; cell number ratio, induced over uninduced.
Regarding `CCOC(=O)c1c(Cc2cccc(Cl)c2)[nH]c2c1cc(O)c1ccccc12`, the fold change is 0.954 (inactive).

For `CCCC[C@H](CCC(=O)O)NC(=O)CCCCCCc1ccccc1`, the fold change was 0.993 (inactive).

Consider `NC(=Nc1ccc(F)cc1)NO`, for which the fold change was 1.01 (inactive).

The same experiment, now with this note: A549 miR-34 inducible, Hoechst nuclei count, 48 h; measured here: relative caspase fold change +Dox/-Dox.
With `CCCCC[C@H](O)/C=C/[C@H]1C(=O)C[C@H](O)[C@@H]1C/C=C\CCCC(=O)OC`, the fold change came out at 0.761.

`C#C[C@]1(O)CC[C@H]2[C@@H]3CCC4=CC(=O)CCC4[C@H]3CC[C@@]21CC` (stereo partly drawn): the fold change is 0.754.

On to `COC(=O)CCCCCC[C@@H]1[C@@H](CCC(O)C#Cc2ccccc2F)[C@H](O)C[C@@H]1O` (stereo partly drawn), for which the fold change worked out at 0.855.

As to `CC(Sc1nc2ccccc2[nH]1)C(=O)N/N=C/c1cc(Br)ccc1O` (stereo not drawn), the fold change turned out to be 1.43.

With `CC(C)=CCC/C(C)=C/CC/C(C)=C/CC[C@]1(C)CCc2c(C)c(O)c(C)c(C)c2O1`, the fold change worked out at 0.656.

In the case of `Cc1c(C(=O)c2ccccc2)c(N)c(-c2ccccc2)n1Cc1ccc(Cl)cc1`, the fold change turned out to be 1.39.

With `CCCCCCCCCCCCCCCCC/C=C/C(=O)O`, the fold change is 0.547.

`CCCCC(C)(C)[C@H](O)/C=C/[C@@H]1[C@@H](C/C=C\CCCC(=O)O)[C@H](O)C[C@H]1O`: the fold change turned out to be 1.73.

For `CCCCCCC[C@H](O)/C=C/[C@H]1[C@H](O)CC(=O)[C@@H]1C/C=C\CCCC(=O)O`, the fold change is 1.19.

With `CCCCC/C=C\C/C=C\C/C=C\C/C=C\CCCC(=O)OCC`, the fold change was determined as 0.655.

Turning to `CCCCC/C=C\C/C=C\C/C=C\C/C=C\CCCC(=O)OCc1ccsc1`, the fold change stood at 1.02.

Regarding `CC/C=C\C/C=C\C/C=C\C/C=C\CCCCC(=O)O`, the fold change was 0.773.

In the case of `OC1C[C@@H]2[C@@H](CC[C@@H](O)CCc3ccccc3)[C@H](O)C[C@@H]2O1` (stereo partly drawn), the fold change was 0.862.

On to `C[C@H](CCCO)[C@H]1CC[C@H]2[C@@H]3[C@H](O)C[C@H]4C[C@H](O)CC[C@]4(C)[C@H]3C[C@H](O)[C@]12C`, for which the fold change worked out at 1.07.

For `CCCCCCCCCCCCCCCCOC[C@H](COP(=O)([O-])OCC[N+](C)(C)C)OC(=O)CCCCCCCC(=O)O`, the fold change was 0.772.

Regarding `O=P(O)(O)OC1[C@H](OP(=O)(O)O)[C@H](O)C(O)[C@H](O)[C@H]1OP(=O)(O)O` (stereo partly drawn), the fold change turned out to be 1.1.

For the compound `CCCCCCCCCCCCC/C=C/[C@@H](O)[C@H](COP(=O)(O)O)NC(=O)CCCCCCC`, the fold change is 0.912.

Take `O=C1OC(O)C(c2cc3ccccc3s2)=C1Br` (stereo not drawn): the fold change is 0.534.

`CCCCC[C@@H](O)/C=C/[C@H]1[C@H](O)CC(=O)[C@@H]1CCCCCCC(=O)O`: the fold change worked out at 1.39.

With `CCCCCCCCCCCCCCCC(=O)OC[C@@H](O)COP(=O)(O)O`, the fold change stood at 0.427.

As for `CCCCC[C@H](O)/C=C/[C@H]1[C@H](O)CC(=O)[C@@H]1CCCCCCC(=O)NCCO`, the fold change was 1.4.

For `CCCCCCCCCCCCCCCCC/C=C\C(=O)O`, the fold change was determined as 1.

Turning to `CCCCC[C@@](C)(O)/C=C/[C@H]1C=CC(=O)[C@@H]1C/C=C\CCCC(=O)O`, the fold change is 1.14.

As to `O=C(OCc1ccccc1)[C@H](O)c1ccccc1`, the fold change amounted to 0.545.

Regarding `C=CCN(C)CCCCCCOc1ccc(C(=O)c2ccc(Br)cc2)c(F)c1`, the fold change stood at 0.704.

As to `O=C(O)CCC/C=C/C[C@@H]1[C@@H](/C=C/[C@@H](O)COc2cccc(C(F)(F)F)c2)[C@H](O)C[C@@H]1O`, the fold change came to 1.11.

In the case of `CCCCCCCCCCCCCCCCCCCCCCCCC(=O)OC`, the fold change is 0.88.

On to `CCCCCCCCCCCCCCCCCCCCCCCCCCCCCCO`, for which the fold change amounted to 0.745.

Consider `CC/C=C\C/C=C\C/C=C\C/C=C\C/C=C\CCCC(=O)O[C@H](COCCCCCCCCCCCCCCCC)COP(=O)([O-])OCC[N+](C)(C)C`, for which the fold change is 1.31.

On to `CCCCC/C=C\C=C\[C@H](O)CCCCCCCC(=O)O`, for which the fold change amounted to 1.02.

For the compound `CCCCC[C@@H](O)/C=C/[C@H]1C[C@H]2C[C@@H]([C@@H]1C/C=C\CCCC(=O)O)C2(C)C`, the fold change amounted to 0.452.

Consider `CCCCC[C@@](C)(O)/C=C/[C@H]1[C@H](O)CC(=O)[C@@H]1C/C=C\CCCC(=O)O`, for which the fold change turned out to be 1.07.

With `CCCCC/C=C\C/C=C\C/C=C\CCCCC(=O)OC`, the fold change is 0.952.

On to `CCCCCCCC/C=C\CCCCCCCC(=O)OCC`, for which the fold change is 0.399.

Consider `CCCC1([C@@H](O)C/C=C/[C@H]2[C@H](O)CC(=O)[C@@H]2CCCCCCC(=O)O)CCC1`, for which the fold change was 1.46.

In the case of `CC(C)OC(=O)CCC/C=C\C[C@@H]1[C@@H](/C=C/C(F)(F)COc2ccccc2)[C@H](O)C[C@@H]1O`, the fold change worked out at 0.899.

As to `CCCCC[C@@](C)(O)/C=C/[C@@H]1[C@@H](C/C=C\CCCC(=O)OC)[C@@H](O)C[C@H]1O`, the fold change was 1.07.

`CCOC(=O)c1c(Cc2cccc(Cl)c2)[nH]c2c1cc(O)c1ccccc12`: the fold change came out at 1.94.

Take `CCCC[C@H](CCC(=O)O)NC(=O)CCCCCCc1ccccc1`: the fold change worked out at 1.71.

`NC(=Nc1ccc(F)cc1)NO`: the fold change stood at 1.07.
